# Measured values taken from PubChem BioAssay AID504321 (NMMLSC, 2011).
# A number with no mark means an inactive call. Calls of active or inactive are those of the source.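 How the source made its calls: active means GFP response vs DMSO above 150% with enough events counted; inconclusive means fewer than 70 events counted for a yeast strain; inactive means the rest.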
# Test: yeast MEP2-GFP fusion level changes, TOR pathway – flow cytometry, third cherry pick, S. cerevisiae, confirmation (AID 504321);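 further: median per-cell GFP fluorescence by flow cytometry across all yeast cells; ratio of sample to DMSO median GFP so 100% equals the DMSO level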
# Conditions: S. cerevisiae MEP2-GFP strain, 3 h, at 10 µM, stronger effect = higher value
row,Structure (SMILES),GFP response vs DMSO
1,Cc1ccc(Nc2cc(=O)[nH]c(=O)[nH]2)cc1Cl,101%
2,Oc1c(I)cc(Cl)c2cccnc12,181% (active)
3,Cc1cccc(C)c1Nc1ncnc(N)c1[N+](=O)[O-],103%
4,O=C(Nc1nc(-c2ccccn2)cs1)c1ccccc1-n1cnnn1,94.7%
5,CCCOCc1ccc(O)c2ncccc12,110%
6,FC(F)Oc1cccc2cccnc12,110%
7,Nc1cccc2c1C(=O)c1ccc(Cl)cc1C2=O,116%
8,COc1ccccc1Nc1nc(NCCO)nc(N)c1[N+](=O)[O-],105%
9,CC(=O)NCCOc1cccc2cccnc12,110%
10,O=C(Nc1cccc2ccccc12)ON=C1CCCCC1,121%
11,COc1ccccc1Nc1nc(NCCC(C)C)nc(N)c1[N+](=O)[O-],105%
12,Cc1cccc(Nc2cc(=O)[nH]c(=O)[nH]2)c1C,114%
13,CCC(=O)Nn1cnc2c(c1=O)C1(CCCCC1)Cc1ccccc1-2,110%
14,Nc1cc(C(=O)O)c(N)c2c1C(=O)c1ccccc1C2=O,110%
15,Cc1ccc(Nc2cc(=O)[nH]c(=O)[nH]2)cc1C,114%
16,COc1ccccc1Nc1nc(NCCCN(C)C)nc(N)c1[N+](=O)[O-],112%
17,CS(=O)(=O)c1nc(-c2ccc(F)cc2)cc(C(F)(F)F)n1,133%
18,CS(=O)(=O)Oc1ccc(Br)c2cccnc12,110%
19,COC1=C/C(=C/c2c(N)n3cc(C)sc3nc2=O)C=CC1=O,131%
20,Cc1cc(C)c2ccc(N)nc2c1O,108%

row,Structure (SMILES),GFP response vs DMSO
1,O=C(O)c1ccc2cccc(O)c2n1,110%
2,CN1CCN(C(=O)c2cc(COc3ccc(F)cc3Cl)on2)CC1c1ccccc1 (centres undefined),101%
3,OCc1ccnc2c(O)cccc12,108%
4,CC(=O)C(CC(=O)N1CCCC1)C(=O)Nc1ccc(Cl)cc1 (centres undefined),105%
5,COc1cc(=O)n(C)c2c(O)cccc12,110%
6,CSc1ccccc1OCc1cc(C(=O)N2CCN(C)C(c3ccccc3)C2)no1 (centres undefined),103%
7,Nc1c(O)ccc2c1C(=O)c1ccccc1C2=O,105%
8,COC(=O)COc1c(Cl)cc(Cl)c2ccc(C)nc12,118%
9,Nn1cnc2c(c1=O)C1(CCCCC1)Cc1ccccc1-2,116%
10,O=C(Nc1ccccc1)O/N=C1/CCCc2occc21,112%
11,O=C(Nc1ccccc1Cl)ON=C1c2ccccc2-c2ccccc21,108%
12,Cc1cccc(N/C=C/C(=O)c2ccc(Cl)cc2)c1,112%
13,CNc1nc(N)c([N+](=O)[O-])c(Nc2ccccc2OC)n1,105%
14,Cn1c(=O)c2c(n3cnnc13)-c1ccccc1CC21CCCC1,112%
15,COCC(C)NC(=O)CCS(=O)(=O)c1nc(-c2ccc(OC)cc2)cc(C(F)(F)F)n1 (centres undefined),112%
16,Nc1ccc(O)c2c1C(=O)c1ccccc1C2=O,112%
17,C[n+]1cccc2c(Br)ccc([O-])c21,114%
18,CNc1nc(C)c([N+](=O)[O-])c(Nc2ccc(OC)cc2)n1,105%
19,Cc1nc(Nc2ccc(Cl)cc2)c(C#N)c(=O)[nH]1,108%
